The panel holds about 79,000 compounds, 15% with a hit somewhere; the sample as a whole holds those more often. Values without a mark were called inactive. The source made the active and inactive calls. Rule as the data show it: active = growth inhibition above about 70%; inactive = the rest.
Key:
[1] = NCI Yeast Anticancer Drug Screen. Data for the rad50 strain (AID 155);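 also: 0% = growth of vehicle-only cultures of the same strain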; conditions: S. cerevisiae rad50 strain growth inhibition; at 50.0 µM; active compounds read high
Summary of the method: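 Inhibition values express reduced yeast growth in compound-treated cultures relative to vehicle-treated controls.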

[2] = NCI Yeast Anticancer Drug Screen. Data for the mec2-1 strain (AID 157); conditions: S. cerevisiae mec2-1 strain, at 50.0 µM, active compounds read high
Summary of the method: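 Readout is yeast growth inhibition, normalised to vehicle-treated controls, in the mec2-1 strain exposed to compound.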

[3] = NCI Yeast Anticancer Drug Screen. Data for the sgs1 mgt1 strain (AID 161);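 also: 0% = growth of cultures given vehicle only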; conditions: S. cerevisiae sgs1 mgt1 strain, at 50.0 µM, active compounds read high
Summary of the method: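 Yeast cells carrying a defined DNA-repair defect were exposed to test compounds. Growth inhibition was measured relative to vehicle-treated controls.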

[4] = NCI Yeast Anticancer Drug Screen. Data for the cln2 rad14 strain (AID 165);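 also: 0% = growth equal to vehicle treated cultures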; conditions: S. cerevisiae cln2 rad14 strain, at 50.0 µM, active compounds read high
Summary of the method: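 Relative to vehicle controls, growth inhibition of compound-treated cln2 rad14 yeast was recorded.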

[5] = NCI Yeast Anticancer Drug Screen. Data for the bub3 strain (AID 167); conditions: S. cerevisiae bub3 mutant strain, at 50.0 µM, active compounds read high
Summary of the method: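 Steps: expose the mutant yeast strain to compound; grow alongside vehicle-treated cultures; measure growth; express inhibition against the vehicle cultures.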

[6] = NCI Yeast Anticancer Drug Screen. Data for the mlh1 rad18 strain (AID 175); conditions: S. cerevisiae mlh1 rad18 strain growth inhibition; at 50.0 µM; active compounds read high
Summary of the method: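 Test agents were incubated with a yeast strain of defined genotype (DNA damage repair defect). Inhibition of growth was derived by comparison with vehicle-exposed cultures.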

SMILES	growth inhibition [1]	growth inhibition [2]	growth inhibition [3]	growth inhibition [4]	growth inhibition [5]	growth inhibition [6]
C=C1C(=O)OC2C=C(C)CC3C=C(CCC=C(C)CCC12)C(=O)O3 (centres undefined)	0.5%	-33.5%	-13.2%	4.9%	-27.8%	-17.7%
CC(C(=O)OCc1ccccc1)(c1ccco1)N1C(=O)OC(c2ccccc2)C1c1ccccc1 (centres undefined)	-4.35%	-3.5%	4.55%	-3.5%	-17.1%	-23.1%
CC(NC(=O)c1ccc(C(C[N+](=O)[O-])SCCC(=O)O)cc1)C(=O)O (centres undefined)	18.9%	7.2%	26.2%	5.55%	-15.9%	1.2%
Cc1ccc(-c2nnc(CCCCCCCCc3nnc(-c4ccc(C)cc4O)n3N)n2N)c(O)c1	9.2%	-21.9%	3.75%	7.5%	1.75%	0.5%
O=C1C(=S)Nc2cccc(F)c21	38%	45%	33.2%	-3.65%	43.7%	33%
CC(=O)C(OCCCl)OCCCl	2.9%	-7.65%	1.6%	-1.5%	0.3%	-2.95%
Cc1cc2nn(C3CCCCO3)nc2cc1C (centres undefined)	1.75%	-20.4%	-21.6%	-25.4%	8.05%	-46.8%
Cc1cccc(C)c1Nc1cc(=O)[nH]c(=O)[nH]1	-2.6%	-2.75%	3.4%	-33.2%	-11.6%	-12.2%
CC(=O)OCC1OC(n2c(C)c(C(C)=O)c(-c3cccc4ccccc34)c(C#N)c2=S)C(OC(C)=O)C(OC(C)=O)C1OC(C)=O (centres undefined)	25.1%	22.4%	48%	22.1%	32.3%	33.9%
N#Cc1cc2ccccc2c2ccccc12	8.6%	-4.15%	5.85%	12.3%	-11.2%	18.4%
O=C(O)C1CCCCC1C(=O)NCc1ccco1 (centres undefined)	5.25%	4.55%	4.05%	3.7%	25.4%	0.05%
CC(=O)ONc1nc(C)c(CCC2OCCO2)c(SC(=N)N)n1	28.9%	27.2%	30%	14.9%	-1.7%	38.2%
CN(C)c1ccc(/C=C(\C#N)c2c(Cl)cccc2Cl)cc1	-13.9%	-8.55%	-11.1%	-25.4%	8.3%	-5.75%
CS(=O)(=O)OCC(O)C(O)C(OS(C)(=O)=O)C(O)COS(C)(=O)=O (centres undefined)	7.1%	1.75%	-7.75%	21.3%	-8.55%	7.35%
Cc1ccc2nc(Nc3ccc(Cl)cc3)cc(C(O)C3CCCCN3)c2c1 (centres undefined)	99.5% (active)	99.8% (active)	99.7% (active)	99.2% (active)	88.8% (active)	99.5% (active)
CCCCN(C(=O)N(CC)CC)[Si](C)(C)C	-17.6%	-41.7%	-12.4%	14%	-14.7%	-25.3%
Cc1cc([N+](=O)[O-])c(Cl)cc1Cl	-22.8%	25.3%	-9.35%	26.5%	12.2%	5.5%
CN(C)C1=NS(=O)(=O)N=C(N(C)c2ccccc2)O1	14.5%	6.65%	6.45%	16.8%	8.15%	10.5%
CCCC(=O)Oc1cccc(C)c1	15.7%	4.75%	0.1%	14.6%	0.1%	-17.8%
NCCO	-1%	1.15%	-11.8%	-3.6%	13.2%	-18.9%

SMILES	growth inhibition [1]	growth inhibition [2]	growth inhibition [3]	growth inhibition [4]	growth inhibition [5]	growth inhibition [6]
O=C(Nc1ccccc1C(=O)N/N=C/c1ccc(Cl)cc1)c1ccccc1Cl	49.2%	27.9%	22.6%	29.6%	42.1%	25.8%
Cc1cc(=O)c2c(Br)ccc(Br)c2[nH]1	3.5%	-16.1%	-1.1%	3.4%	7.3%	-13.8%
CCC(=O)Nc1nnc(SCCCCCCCCCCSc2nnc(NC(=O)CC)s2)s1	20.6%	4.95%	17.7%	19.3%	-2.5%	21.5%
c1nnco1	-4.2%	0.75%	-2.5%	5.5%	6.85%	-18.2%
O=C(/C=C/c1ccccc1)NC1C=Nc2ccccc2NC1=O (centres undefined)	13.8%	18.2%	7.2%	-11.9%	7.05%	16.1%
CC1=CC(=O)c2c(C=O)c(O)c(O)c(C(C)C)c2C1=O	91% (active)	93.4% (active)	91.8% (active)	91.1% (active)	91.2% (active)	90.8% (active)
COc1ccc(C(=O)COC(C)(C)C)cc1	-8.55%	-28.2%	-20%	-2.7%	-16.9%	-22.1%
CC(=O)N(C(C)=O)N1C(=O)C2C3C=CC(C4CC34)C2C1=O (centres undefined)	30.2%	17%	15.8%	19.6%	2.95%	23.4%
COc1c2c(c(OC)c(C(C)=O)c1OC(=O)c1ccccc1)CCO2	1%	-14.4%	11.4%	11.8%	0.05%	15.6%
COC1CC(NC(C)=O)C(OC(=O)c2ccccc2)C(CBr)O1 (centres undefined)	17.6%	1.4%	2.45%	15.2%	-1.8%	19.6%
Cc1ccc(-n2cc(-c3ccc(Cl)cc3)c3c2N=CN2NC(c4cccs4)=NC32)cc1 (centres undefined)	-32.8%	-5.8%	-18.9%	5.5%	-16.7%	-17.3%
CC(C)Nc1nc(N)nc2nc(-c3ccc(Cl)cc3)c(-c3ccc(Cl)cc3)nc12	-8.7%	-2.5%	-6.85%	-17.4%	8%	8%
COc1ccc(/C=C2\N=C(N3CCOCC3)NC2=O)cc1	-4.15%	7.25%	10.4%	-13.8%	-3.4%	-43.8%
CN1CCC(C(O)c2ccccc2)CC1 (centres undefined)	3.95%	-3.8%	-6.15%	-24.4%	3.95%	5.5%
CC(C)(Oc1ccc2c(=O)cc(-c3ccc(Cl)cc3)oc2c1)C(=O)Nc1c(Cl)cccc1Cl	16.4%	-20.1%	6.45%	-14.9%	2.75%	16.8%
CCCCOC(=O)c1ccc(NC(=O)Nc2ccc(SC)cc2)cc1	-4.05%	1.8%	19.2%	-8.75%	19.8%	-13.1%
Cc1c([N+](=O)[O-])cc(C(C)(C)C)c(OC(=O)CCl)c1[N+](=O)[O-]	99.5% (active)	99.7% (active)	99.6% (active)	99.2% (active)	99.4% (active)	99.5% (active)
CCC/C=C/C=C\C(=O)O[C@@H]1[C@@H](C)[C@]2(O)[C@@H]3C=C(C)C(=O)[C@H]3CC(COC(C)=O)=C[C@H]2[C@@H]2C(C)(C)[C@]12OC(C)=O	21.7%	-4.9%	-8.1%	11.9%	-9.65%	-26.2%
C=C(Cl)COc1ccc(-c2ccccc2)cc1	28.4%	6.9%	16.5%	-2.7%	-8.55%	1.2%

From PubChem BioAssay (NCI)
